DAX1 inh-1 = inhibitors of DAX1 repression of SF-1 activated StAR promoter | HEK293T StAR-luciferase reporter, SF-1/DAX-1 repression relief | 1.1% of 370,000 active | inhibition, % at 6.8 µM;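 active = inhibition above the mean over all tested compounds plus 3 SD, cut at about 3.6% in these data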;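 also: higher inhibition means more luminescence from relief of DAX-1 repression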
ssDAF12 agonist = activators of S. stercoralis DAF-12 nuclear receptor | 1% of 370,000 active | AID 652126 | HEK293 ssDAF-12/GRIP1 lit1-tk-luc reporter, luminescence; % of 3 µM dafachronic acid response | activation, % at 6.8 µM;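 active = activation above the mean over all tested compounds plus 3 SD, cut at about 0.9% in these data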
SMARCA2 activ = SMARCA2 function activation, primary screen; activation, % at 9.1 µM; 1% of 370,000 active; MG213 cells, MMTV-luciferase reporter, dexamethasone, overnight; AID 652017; in the data active = activation above about 7.8%
hgDAF12 agonist = activates the H. glycines DAF-12 receptor ligand-binding domain; HEK293 GAL4-hgDAF12 UAS-luciferase reporter, agonist luminescence; normalized to butyrate control; activation, % at 6.8 µM; 1.8% of 370,000 active;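 active = activation above a cutoff set at the mean of all screened compounds plus 3 SD, cut at about 10% in these data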
DAX1 inh-2 = inhibits human nuclear receptor DAX1; 0.99% of 340,000 active; AID 504766; HEK293 Gal4-DAX1 luciferase reporter, luminescence; inhibition, % at 6.75 µM;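 active = inhibition above the mean over all tested compounds plus 3 SD, cut at about 4.2% in these data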;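 also: inhibition shows as a rise in luminescence from relieved DAX1 repression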
hcDAF12 agonist = activators of H. contortus DAF-12 nuclear receptor. HEK293 hcDAF-12 lit1-tk-luc reporter, luminescence; 0% DMSO, 100% Δ7-dafachronic acid. activation, % at 6.8 µM. 1.4% of 370,000 active. AID 652067;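 active = activation above the mean of all tested compounds plus 3 SD, cut at about 5.5% in these data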
hgDAF12 conf = confirmation of H. glycines DAF-12 agonists; shares compounds with hgDAF12 agonist; HEK293 GAL4-hgDAF12 luciferase reporter, agonist mode; percent of butyrate response; activation, % at 6.8 µM; 80% of 3,300 active; AID 743050;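 active = mean activation over triplicate wells above the hit cutoff derived from the earlier primary screen, cut at about 11% in these data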
LXRb DAF12 ctr = counter-screen for DAF-12 agonists: agonists of human LXR-beta; 3,300 tested, under 10 active; activation, % at 6.8 µM; AID 743051; shares compounds with hgDAF12 agonist; HEK293 Gal4-LXR luciferase reporter, 24 h;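 active = mean activation of the triplicate above a set limit carried over from the primary screen, none filed active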
Target sequence (P55055 whole entry, looked up, the tested form may be a part): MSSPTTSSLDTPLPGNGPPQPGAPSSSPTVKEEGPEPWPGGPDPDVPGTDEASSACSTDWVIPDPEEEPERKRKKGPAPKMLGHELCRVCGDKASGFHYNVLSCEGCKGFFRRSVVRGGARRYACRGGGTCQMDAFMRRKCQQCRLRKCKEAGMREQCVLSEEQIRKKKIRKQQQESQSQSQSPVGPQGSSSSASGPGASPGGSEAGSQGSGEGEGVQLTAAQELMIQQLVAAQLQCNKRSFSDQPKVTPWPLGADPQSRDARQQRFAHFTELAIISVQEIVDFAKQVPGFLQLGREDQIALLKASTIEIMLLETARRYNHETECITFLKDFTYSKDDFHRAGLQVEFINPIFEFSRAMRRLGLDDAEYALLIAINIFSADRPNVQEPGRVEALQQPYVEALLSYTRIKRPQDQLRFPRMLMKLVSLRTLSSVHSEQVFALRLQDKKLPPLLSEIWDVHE
Hits are given with their value; i = inactive; nt = no result shown. Hits are enriched below; roughly 4.8% of the tested compounds scored in any of these assays.

SMILES | DAX1 inh-1 | ssDAF12 agonist | SMARCA2 activ | hgDAF12 agonist | DAX1 inh-2 | hcDAF12 agonist | hgDAF12 conf | LXRb DAF12 ctr
COC(=O)CN1CCN(C(=O)c2nocc2C)CC1 | i | i | i | i | nt | i | nt | nt
C/C(=N\NC(=O)c1cc(C)[nH]n1)c1cccs1 | 4.5 | i | i | 16.5 | i | i | 13.8 | i
COc1ccccc1NC(=O)C(C)OC(=O)C1COc2ccccc2O1 (stereo not given) | i | i | i | i | i | i | nt | nt
Cc1ccc(-c2nnc(CCC(=O)NCC3C4CC5CC(C4)CC3C5)o2)s1 (stereo not given) | i | i | i | 13.6 | i | i | i | i
C[C@H]1[C@@H](N(C)CC2CCCCC2)CC[C@@]23CCCN2C(=O)CCC[C@@H]13 | nt | i | nt | i | nt | i | nt | nt
COC(=O)Cn1c(=NC(=O)C2CC2)sc2c(C)cc(C)cc21 | i | i | i | i | i | i | nt | nt
N#Cc1cccc(N2[C@@H](Cc3cc4ccccc4n3Cc3ccccc3)COC[C@H]2Cc2ccc3ccccc3c2)c1 | i | i | i | i | i | i | nt | nt
Oc1ccc(/C=N/NC(=S)Nc2cccnc2)cc1 | i | i | i | 15 | i | i | 11 | i
O=C(Nc1ccccc1)O/N=C/c1ccc(F)cc1 | i | i | i | 15 | i | i | 16 | i
NC(N)=Nc1nc(C2COc3ccccc3O2)cs1 (stereo not given) | i | i | i | 14 | i | i | 18 | i
CCNc1nc(NCC)n2c(SCC(=O)Nc3ccccc3OC(F)F)nnc2n1 | i | i | i | i | i | i | nt | nt
C=CCNc1nc2cc(-c3cccc(NC(C)=O)c3)sc2c(=O)n1C | i | i | i | i | nt | i | nt | nt
COC(=O)c1c(NC(=O)COC(=O)c2ccc(Cl)cc2[N+](=O)[O-])sc2c1CCCCC2 | i | i | i | i | i | i | nt | nt
CC(C)(C)c1ccc(OCCn2ccccc2=O)cc1 | i | i | i | 16 | i | 6.2 | 17 | i
C/C=C/C(=O)N1CCC(C(=O)NCC2COc3ccccc3O2)CC1 (stereo not given) | i | i | i | i | nt | i | nt | nt
COC[C@H]1CCCN1c1cccc2c1S(=O)(=O)N(C1CC1)CCCO2 | i | i | i | i | nt | i | nt | nt
c1ccc(Cc2nnc(-c3ccccc3)o2)cc1 | i | i | i | 13.7 | i | i | i | i
O=C(C1CCN(S(=O)(=O)c2cc(Cl)ccc2Cl)CC1)N1CCCC1 | i | i | i | i | i | i | nt | nt
CC(C)(C)c1ccc(S(=O)(=O)N2CCCC(C(=O)NCc3ccco3)C2)cc1 (stereo not given) | i | i | i | i | nt | i | nt | nt
CC(=O)c1ccc(-c2nnc(CCC(=O)N(C)Cc3cccc4cnccc34)o2)s1 | i | i | i | i | i | i | nt | nt
O=Cc1c(OCc2ccccc2)ccc2ccccc12 | i | 0.9 | i | 14.3 | i | i | i | i
Cc1n[nH]c(=O)nc1N/N=C/c1ccco1 | i | i | i | i | i | i | nt | nt
C/C(=N/NC(=O)c1cc(C(C)C)[nH]n1)c1cccs1 | i | i | i | 13.7 | i | 6.1 | 16.1 | i
CCc1ccc(OCC(=O)NC(=S)Nc2cccc(CO)c2)c(Br)c1 | i | i | i | i | i | i | nt | nt
O=C(Nc1ccccc1)c1ccc2c(c1)OCCO2 | i | i | i | 13 | i | 5.8 | 13 | i
SMILES | DAX1 inh-1 | ssDAF12 agonist | SMARCA2 activ | hgDAF12 agonist | DAX1 inh-2 | hcDAF12 agonist | hgDAF12 conf | LXRb DAF12 ctr
Cc1ccccc1C=O | i | i | i | i | i | i | nt | nt
Nc1c(-c2ccc(Cl)cc2)cnc2c(-c3ccccc3)cnn12 | i | i | 7.9 | 13.9 | 7.8 | i | 12.0 | i
CCOC(=O)c1sc(NC(=O)CSc2ncccn2)nc1C | i | i | i | i | i | i | nt | nt
Cc1ccc(-n2c(C)nn(CCOc3ccccc3)c2=O)cc1 | i | i | i | 13 | i | i | i | i
c1cnn2c(-c3ccc4c(c3)CCO4)cnc2c1 | i | i | i | 14 | nt | i | i | i
CCc1ccc(OCc2ccc(C(=O)OC)o2)cc1 | i | i | i | 17 | i | i | 14 | i
COc1ccccc1CN1[C@@H](CC(C)=O)c2cc(C(F)(F)F)ccc2S1(=O)=O | i | i | i | i | i | i | nt | nt
COc1ccnc2c1c(=O)n(Cc1ccc(F)cc1)c(=O)n2C | i | i | i | i | i | i | nt | nt
N/C(=N\OC(=O)c1ccc2c(c1)OCO2)c1cccnc1 | i | 1.1 | i | 13.7 | i | i | 11.4 | i
Brc1ccccc1C1CC(c2ccccc2)=Nc2ccccc2N1 (stereo not given) | i | i | i | 14 | i | i | i | i
CC(=O)N1c2ccc(S(=O)(=O)NC(CC(=O)O)c3ccc(Br)cc3)cc2CC1C (stereo not given) | i | i | i | i | i | i | nt | nt
Cc1cnc(NC(=O)c2cncc(Br)c2)s1 | i | i | i | 19 | i | i | 16 | i
CCCn1nc(NC(=O)COC)c2cc3cccc(C)c3nc21 | i | i | i | 13.9 | i | i | i | i
COc1ccc2oc(C(=O)Nc3nc4ccccc4[nH]3)c(C)c2c1 | 4.2 | i | i | 25 | i | i | 18 | i
O=C(O)c1ccc(N=NN2CCCCC2)cc1 | i | i | i | 14 | nt | i | 12 | i
O=C(NNC(=O)c1ccccn1)c1ccc(OC(F)F)cc1 | i | i | i | i | i | i | nt | nt
Cn1nccc1NS(=O)(=O)c1ccc(NC(=O)C(F)(F)F)cc1 | i | i | i | i | nt | i | nt | nt
Cc1cccc(NC(=O)c2ccc3c(c2)OCCO3)c1 | i | i | i | 17 | i | i | 18 | i
CCOC(=O)c1sc2nc(-c3cccnc3)ccc2c1N | i | i | i | 21.6 | i | i | 17.2 | i
NC(=O)c1cc(N)ccc1N1CCCCC1 | i | i | i | 22.0 | nt | i | i | i
O=C(Nc1ccc(F)c(F)c1)c1ccc2c(c1)OCO2 | i | i | i | i | i | i | nt | nt
C/C(CC(=O)NC1CCCCC1)=N\NC(=O)c1ccccn1 | i | i | i | 19.5 | i | i | i | i
CCN(CC)C(=O)CC[C@@H]1CC[C@]2(CCCN(Cc3nccs3)C2)O1 | i | i | i | i | nt | i | nt | nt
COc1cc(OC)cc(C(=O)NNC(=S)Nc2ccccc2OC)c1 | i | i | i | i | i | i | nt | nt
Cc1nc(NC(=O)CN2CC(C)OC(C)C2)sc1C(=O)N(C)C (stereo not given) | i | i | i | i | i | i | nt | nt
Fc1ccc(N=C2NN=C(c3cc(F)ccc3F)CS2)cc1 | i | i | i | 16 | i | i | 11 | i
COc1ccccc1NS(=O)(=O)c1cc(C(=O)NCCCN2CCCC2=O)ccc1C | i | i | i | i | i | i | nt | nt
Nn1c(SCC(=O)NC2CCCCCC2)nnc1-c1ccco1 | i | i | i | i | i | i | nt | nt
Cc1ccc(-c2nc3ccccc3s2)cc1NC(=S)NC(=O)c1ccccc1 | i | 1.6 | i | 15 | i | 5.7 | 16 | i

Screening results deposited in PubChem BioAssay by The Scripps Research Institute Molecular Screening Center.
